Assay [1] deals with Serine/threonine-protein kinase 26 (Homo sapiens) (UniProt Q9P289). The conditions noted are these: at 1 µM.
The target in assay [2] is Serine/threonine-protein kinase PAK 1 (Homo sapiens) (UniProt Q13153). The following applies: at 0.1 µM.
The target is the same in assay [3]. The following applies: at 1 µM.
Assay [4] has as its target Serine/threonine-protein kinase PAK 2 (Homo sapiens) (UniProt Q13177). The following applies: at 0.1 µM.
For assay [5] the target is unchanged. The following applies: at 1 µM.
Assay [6] addresses Serine/threonine-protein kinase PAK 3 (Homo sapiens) (UniProt O75914). The conditions noted are these: at 0.1 µM.
The target is the same in assay [7]. The conditions noted are these: at 1 µM.
In assay [8] the target is Serine/threonine-protein kinase PAK 5 (Homo sapiens) (UniProt Q9P286). The conditions noted are these: at 0.1 µM.
Chain of Serine/threonine-protein kinase PAK 5 (Homo sapiens) (Q9P286 whole entry, looked up): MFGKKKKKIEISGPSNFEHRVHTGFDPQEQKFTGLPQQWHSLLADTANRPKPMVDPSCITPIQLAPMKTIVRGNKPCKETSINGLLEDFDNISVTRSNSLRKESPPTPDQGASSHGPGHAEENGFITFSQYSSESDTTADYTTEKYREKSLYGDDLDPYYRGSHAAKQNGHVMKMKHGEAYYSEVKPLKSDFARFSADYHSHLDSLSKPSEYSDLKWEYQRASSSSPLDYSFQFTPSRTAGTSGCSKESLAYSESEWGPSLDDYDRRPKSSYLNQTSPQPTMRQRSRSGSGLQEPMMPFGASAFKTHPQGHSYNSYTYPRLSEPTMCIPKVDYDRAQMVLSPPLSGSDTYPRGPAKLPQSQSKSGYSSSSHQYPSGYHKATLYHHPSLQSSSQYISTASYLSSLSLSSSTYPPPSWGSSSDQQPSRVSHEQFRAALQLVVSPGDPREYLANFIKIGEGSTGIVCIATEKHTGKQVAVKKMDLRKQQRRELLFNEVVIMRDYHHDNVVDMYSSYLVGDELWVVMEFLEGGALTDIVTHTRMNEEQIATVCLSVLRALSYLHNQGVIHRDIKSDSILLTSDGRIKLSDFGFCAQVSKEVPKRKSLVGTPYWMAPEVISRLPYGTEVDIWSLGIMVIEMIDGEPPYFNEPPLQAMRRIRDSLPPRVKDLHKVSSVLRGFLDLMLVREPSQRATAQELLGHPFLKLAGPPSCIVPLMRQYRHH
For assay [9] the target is unchanged. The conditions noted are these: at 1 µM.
Assay [10] concerns the target Serine/threonine-protein kinase PAK 6 (Homo sapiens) (UniProt Q9NQU5). The following applies: at 0.1 µM.
Assay [11] has the same target. The conditions noted are these: at 1 µM.
The subject of assay [12] is Tyrosine-protein kinase ABL1 (Homo sapiens), P00519 [E255K]. The conditions noted are these: at 0.1 µM.
Assay [13] has the same test system. The following applies: at 1 µM.
Assay [14] deals with Tyrosine-protein kinase ABL1 (Homo sapiens), P00519 [H396P]. The following applies: at 0.1 µM.
Assay [15] has the same test system. The conditions noted are these: at 1 µM.
Assay [16] has as its system Tyrosine-protein kinase ABL1 (Homo sapiens), P00519 [M351T]. The following applies: at 0.1 µM.
Assay [17] shares this test system. The conditions noted are these: at 1 µM.
Assay [18] concerns Tyrosine-protein kinase ABL1 (Homo sapiens), P00519 [Q252H]. The conditions noted are these: at 0.1 µM.
The test system is the same in assay [19]. The following applies: at 1 µM.
Assay [20] has as its system Tyrosine-protein kinase ABL1 (Homo sapiens), P00519 [T315I]. The following applies: at 0.1 µM.

Structures are written as SMILES.

One may read the inhibition as the change of the read-out against control, counted positive when it falls.

Chain of Serine/threonine-protein kinase PAK 2 (Homo sapiens) (Q13177 whole entry): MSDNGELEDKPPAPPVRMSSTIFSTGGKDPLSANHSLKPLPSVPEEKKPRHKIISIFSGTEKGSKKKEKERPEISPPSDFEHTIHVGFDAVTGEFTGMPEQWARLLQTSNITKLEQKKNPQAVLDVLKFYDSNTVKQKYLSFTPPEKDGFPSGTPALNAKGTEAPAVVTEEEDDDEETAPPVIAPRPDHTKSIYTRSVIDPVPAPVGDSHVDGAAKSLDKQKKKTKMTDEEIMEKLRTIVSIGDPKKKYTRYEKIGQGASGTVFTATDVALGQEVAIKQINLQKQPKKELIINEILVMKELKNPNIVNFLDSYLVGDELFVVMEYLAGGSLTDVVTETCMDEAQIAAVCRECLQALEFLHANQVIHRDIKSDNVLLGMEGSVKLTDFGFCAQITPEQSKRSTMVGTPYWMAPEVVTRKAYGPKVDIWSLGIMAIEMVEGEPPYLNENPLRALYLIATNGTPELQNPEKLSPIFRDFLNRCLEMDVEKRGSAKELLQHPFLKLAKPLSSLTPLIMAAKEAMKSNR
Chain of Serine/threonine-protein kinase PAK 3 (Homo sapiens) (O75914 whole entry, looked up): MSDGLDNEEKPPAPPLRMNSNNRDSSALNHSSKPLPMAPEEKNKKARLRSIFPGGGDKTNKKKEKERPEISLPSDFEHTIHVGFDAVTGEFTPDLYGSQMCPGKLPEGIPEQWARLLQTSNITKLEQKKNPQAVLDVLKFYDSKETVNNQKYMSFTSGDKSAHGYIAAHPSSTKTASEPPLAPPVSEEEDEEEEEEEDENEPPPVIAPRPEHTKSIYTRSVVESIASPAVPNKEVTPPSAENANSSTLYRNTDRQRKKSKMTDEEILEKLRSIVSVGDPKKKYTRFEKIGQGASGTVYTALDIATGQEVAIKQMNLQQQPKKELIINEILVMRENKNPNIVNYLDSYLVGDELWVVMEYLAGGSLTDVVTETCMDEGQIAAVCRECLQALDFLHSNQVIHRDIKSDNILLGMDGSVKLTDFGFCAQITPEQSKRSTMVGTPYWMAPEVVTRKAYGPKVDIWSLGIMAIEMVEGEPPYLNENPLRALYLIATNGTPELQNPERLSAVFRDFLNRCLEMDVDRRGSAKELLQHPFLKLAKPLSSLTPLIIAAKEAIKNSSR
Chain of Serine/threonine-protein kinase PAK 1 (Homo sapiens) (Q13153 whole entry): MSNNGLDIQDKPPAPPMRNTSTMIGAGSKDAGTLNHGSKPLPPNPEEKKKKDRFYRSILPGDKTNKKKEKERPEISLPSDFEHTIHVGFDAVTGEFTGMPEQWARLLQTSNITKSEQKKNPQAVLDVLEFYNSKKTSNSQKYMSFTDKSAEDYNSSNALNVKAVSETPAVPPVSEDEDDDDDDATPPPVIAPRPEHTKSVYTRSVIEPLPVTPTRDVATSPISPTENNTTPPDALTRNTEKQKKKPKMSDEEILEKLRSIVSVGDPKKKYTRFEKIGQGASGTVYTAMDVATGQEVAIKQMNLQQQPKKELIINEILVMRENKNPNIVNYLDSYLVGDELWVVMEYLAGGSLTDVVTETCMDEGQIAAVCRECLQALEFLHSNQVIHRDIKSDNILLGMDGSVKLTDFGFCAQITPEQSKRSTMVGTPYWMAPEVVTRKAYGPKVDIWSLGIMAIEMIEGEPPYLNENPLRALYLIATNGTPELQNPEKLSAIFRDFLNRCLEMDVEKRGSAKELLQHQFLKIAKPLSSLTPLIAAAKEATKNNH
Chain of Serine/threonine-protein kinase PAK 6 (Homo sapiens) (Q9NQU5 whole entry, looked up): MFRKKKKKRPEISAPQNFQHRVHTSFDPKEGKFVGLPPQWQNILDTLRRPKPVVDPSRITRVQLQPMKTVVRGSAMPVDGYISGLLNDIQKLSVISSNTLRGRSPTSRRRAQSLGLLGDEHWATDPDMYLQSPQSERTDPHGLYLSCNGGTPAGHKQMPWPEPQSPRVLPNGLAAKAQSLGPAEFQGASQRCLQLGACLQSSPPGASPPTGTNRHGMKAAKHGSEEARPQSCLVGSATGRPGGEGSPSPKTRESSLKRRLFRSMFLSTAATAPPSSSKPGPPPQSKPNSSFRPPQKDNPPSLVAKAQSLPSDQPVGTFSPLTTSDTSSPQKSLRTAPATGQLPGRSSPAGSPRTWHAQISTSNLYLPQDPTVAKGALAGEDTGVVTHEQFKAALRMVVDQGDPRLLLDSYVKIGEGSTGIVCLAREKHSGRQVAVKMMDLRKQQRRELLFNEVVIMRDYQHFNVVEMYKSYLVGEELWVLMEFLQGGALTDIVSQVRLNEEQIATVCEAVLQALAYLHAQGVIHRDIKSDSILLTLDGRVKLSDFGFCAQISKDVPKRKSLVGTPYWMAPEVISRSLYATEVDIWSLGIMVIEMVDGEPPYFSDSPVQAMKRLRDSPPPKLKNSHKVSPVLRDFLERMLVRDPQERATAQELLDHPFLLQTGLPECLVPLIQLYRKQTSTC
Chain of Serine/threonine-protein kinase 26 (Homo sapiens) (Q9P289 2-416 limits assumed): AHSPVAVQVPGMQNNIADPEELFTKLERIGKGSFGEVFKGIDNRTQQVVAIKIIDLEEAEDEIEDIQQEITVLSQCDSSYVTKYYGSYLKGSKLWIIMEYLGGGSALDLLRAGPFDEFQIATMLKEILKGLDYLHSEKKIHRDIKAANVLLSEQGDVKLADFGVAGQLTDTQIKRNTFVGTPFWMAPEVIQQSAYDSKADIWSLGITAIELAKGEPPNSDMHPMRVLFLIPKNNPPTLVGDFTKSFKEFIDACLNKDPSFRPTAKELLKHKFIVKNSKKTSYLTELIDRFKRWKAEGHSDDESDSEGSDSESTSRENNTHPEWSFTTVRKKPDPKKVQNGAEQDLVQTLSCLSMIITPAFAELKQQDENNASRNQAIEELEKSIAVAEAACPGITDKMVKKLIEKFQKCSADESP

On to `CS(=O)(=O)Nc1ccc(-c2cc(-c3ccccc3)cc(C(N)=O)c2N)cc1`, for which the inhibition in [1] was -0.88%; in assay [2], 4.98%; in [3], 4.78%; in assay [4], -0.21%; in assay [5], -0.16%; in assay [6] it was 0.92%. Further, the inhibition in [7] is 3.38%; in [8], 1.42%; in [9], 0.16%; in assay [10] it was -9.24%; in [11], -8.25%; in assay [12] it was 1.39%. Also, the inhibition in [13] came to 2.13%; in assay [14], 1.72%; in assay [15], 3.82%; in assay [16], 0.69%; in assay [17], 2.62%; in [18], 2.8%. Further, the inhibition in assay [19] was determined as 3.07%; in assay [20], 0.02%.

Take `N#Cc1cccc(Nc2ncc(-c3ccccc3)o2)c1`: the inhibition in [1] is -0.74%; in [2], -2.44%; in [3] it was -0.39%; in assay [4], 0.33%; in assay [5] it was -0.77%; in [6], 2.61%. Also, the inhibition in [7] was 2.5%; in [8] it was -5.2%; in assay [9], 1%; in assay [10], 3.79%; in assay [11], -3.46%; in assay [12], 1.93%. The inhibition in assay [13] was 13.5%; in assay [14] it was 4.61%; in assay [15] it was 26.9%; in assay [16], 2.88%; in [17], 27.1%; in assay [18] it was 3.25%. In addition, the inhibition is 21.2% in [19] and 2.21% in [20].

In the case of `CCn1c(-c2nonc2N)nc2cncc(C(=O)NCCNC)c21`, the inhibition is -4.29% in [1]; 6.24% in assay [2]; 7.29% in assay [3]; 1.98% in assay [4]; 2.75% in assay [5]; 5.11% in assay [6]. Further, the inhibition in assay [7] was 5.12%; in assay [8] it was 3.97%; in [9], 7.69%; in [10], 0.36%; in assay [11], -1.02%; in [12], 3.42%. The inhibition in assay [13] was 4.29%; in [14] it was 3.77%; in [15] it was 6.65%; in assay [16], -0.31%; in assay [17], 3.11%; in assay [18], 4.53%. The inhibition in assay [19] was found to be 5.61%; in [20] it was 3.85%.

Take `Cc1cc(O)cc(C)c1/C=C/c1cncc(C(=O)OC(C)(C)C)c1`: the inhibition in assay [1] was 2.31%; in assay [2] it was 5.41%; in assay [3] it was 2.7%; in assay [4] it was -0.11%; in assay [5], 0.96%; in assay [6] it was 2.25%. In addition, the inhibition in [7] was 2.76%; in [8], 0.52%; in assay [9] it was 4.26%; in assay [10] it was 2.02%; in assay [11], -0.98%; in assay [12] it was 4.42%. For the same molecule, the inhibition was 21.6% in assay [13]; 7.59% in assay [14]; 35% in [15]; 9.08% in [16]; 46% in assay [17]; 11.7% in assay [18]. Also, the inhibition in [19] came out at 52.5%; in assay [20], 1.3%.

`COc1cc(N2CCN(C(C)C)CC2)ccc1Nc1nc(Nc2cccc3ncccc23)c2cc[nH]c2n1`: the inhibition in assay [1] was 1.78%; in assay [2], 0.3%; in assay [3], -1.25%; in [4], 0.87%; in assay [5] it was -0.27%; in assay [6], -1.68%. The inhibition was -0.48% in assay [7]; -2.43% in assay [8]; -1.65% in assay [9]; 1.57% in assay [10]; -4.19% in assay [11]; 0.09% in assay [12]. Moreover, the inhibition in [13] amounted to 0.59%; in assay [14], 2.17%; in assay [15], 3.86%; in assay [16], 2.31%; in [17], 3.99%; in assay [18], 1.61%. For the same molecule, the values for the inhibition in assay [19] and in assay [20] were 3.51% and 1.61%, respectively.

On to `CNC(=O)c1sc(-n2cnc3cc(OC)c(OC)cc32)cc1OCc1ccccc1C(F)(F)F`, for which the inhibition turned out to be 4.9% in [1]; 2.95% in assay [2]; 1.15% in assay [3]; 0.12% in assay [4]; 0.57% in assay [5]; 4.1% in assay [6]. For the same molecule, the inhibition in assay [7] was 2.98%; in [8], 1.27%; in assay [9], 0.17%; in [10], -2.28%; in assay [11], -4.28%; in [12] it was 1.88%. The inhibition in assay [13] worked out at 9.07%; in assay [14] it was 3.16%; in [15], 10.5%; in assay [16], 0.2%; in assay [17], 6.66%; in assay [18], 4.26%. Besides, the results for the inhibition in assay [19] and in assay [20] were 7.88% and 1.96%, respectively.

For `Cn1c(-c2nonc2N)nc2cnccc21`, the inhibition in [1] was -1.1%; in assay [2] it was 5.69%; in [3], 9.42%; in [4], 1.04%; in assay [5], 0.39%; in assay [6], 3.23%. Further, the inhibition in assay [7] is 2.69%; in assay [8] it was -1.86%; in assay [9], -0.53%; in [10], 3.95%; in [11], 0.39%; in assay [12], 2.74%. In addition, the inhibition in [13] stood at 1.01%; in assay [14], 2.83%; in [15], 2.87%; in assay [16] it was 1.44%; in assay [17] it was 2.81%; in [18], 2.07%. The inhibition is 1.71% in [19] and 0.03% in [20].

The values above are taken from ChEMBL document CHEMBL1961873, “Compounds: GSK PKIS; Assays: Nanosyn kinase panel” (2012).
